From paper PMC10726135, “HNF4α isoforms regulate the circadian balance between carbohydrate and lipid metabolism in the liver” come the findings set out here.

The full ranking holds about 18,000 sequences; the median of “log2 normalized intensity” is about 0.39, and the highest 2% start at about 6.6. What follows is part of a selection rich in the highest values, with near analogues and random picks from the rest.

The assay has as its target T1, HNF4alpha2 (COS-7 nuclear extract) (Homo sapiens, UniProt P41235 1-474).
T1 sequence: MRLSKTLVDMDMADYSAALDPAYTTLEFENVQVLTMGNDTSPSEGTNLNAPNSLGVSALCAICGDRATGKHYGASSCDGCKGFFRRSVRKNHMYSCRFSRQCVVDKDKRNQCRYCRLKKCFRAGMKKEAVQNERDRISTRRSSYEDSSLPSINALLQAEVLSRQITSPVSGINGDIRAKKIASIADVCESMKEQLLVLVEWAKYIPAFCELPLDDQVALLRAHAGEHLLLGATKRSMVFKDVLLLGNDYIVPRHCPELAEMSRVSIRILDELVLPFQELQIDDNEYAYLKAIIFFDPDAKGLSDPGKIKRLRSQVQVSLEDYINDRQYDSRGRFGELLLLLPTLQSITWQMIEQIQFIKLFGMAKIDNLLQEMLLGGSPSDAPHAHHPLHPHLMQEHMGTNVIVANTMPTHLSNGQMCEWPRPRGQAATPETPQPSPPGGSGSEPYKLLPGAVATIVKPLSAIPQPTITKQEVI
In words: protein-binding microarray; COS-7 nuclear extract on double-stranded Agilent 4x180k PBM; binding buffer, salt, pH and temperature not given in the material; high values mean tight binding. Conditions: chain copies: 2; label: 3' end of strand 1 on the slide; dsDNA, one strand shown. In short, it runs like this: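 A custom Agilent SurePrint G3 4x180k array, spotted in quadruplicate with ~44,000 test sequences as ~60-nt oligonucleotides made double-stranded, was incubated with nuclear extracts. The extracts came from COS-7 cells transiently transfected by CaPO4 with a human HNF4α isoform expression vector. Bound HNF4α was imaged on an Agilent G2565CA scanner at 2-µm resolution, and the binding signal was taken as Agilent software's background-corrected, normalized gProcessedSignal.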
For the sequence “AGCCCTTATATCCACATGGGTCCAAAGTTCGCCTAGGGAGATTAGAGTATCGGTCGA”, the binding signal is 8.54 log2 normalized intensity. The value for “AACGGCCCAGGGTTAGAGGATGACCTTCCCGCCTAGGGAGATTAGAGTATCGGTCGA” was 2.99 log2 normalized intensity; that for “TGATCCAGGGCAAAGGTCATAATTTGATCCGCCTAGGGAGATTAGAGTATCGGTCGA” was 6.34 log2 normalized intensity; that for “AAGCAGAAGCTGCACACATGTCAAAGGTCAGCCTAGGGAGATTAGAGTATCGGTCGA” was 6.19 log2 normalized intensity.

As to “GGTTGCCCTAGTGACTCTAGGAACCTTTCTGCCTAGGGAGATTAGAGTATCGGTCGA”, the binding signal came to -0.0376 log2 normalized intensity. In the case of “TTCTTCTGGTTCTGCAAGGCAACTGACCTTGCCTAGGGAGATTAGAGTATCGGTCGA” it was 3.64 log2 normalized intensity; in that of “CAACTAGGGCAAAGGTTAGCTTGGACAGAGGCCTAGGGAGATTAGAGTATCGGTCGA”, 2.72 log2 normalized intensity.

For the sequence “CTCTCGTCACCTCCACCCACCCGTGCATCAGCCTAGGGAGATTAGAGTATCGGTCGA”, the binding signal was determined as 4.68 log2 normalized intensity. In the case of “TGCACAACGACCCTTGCTCTGTTTTCTGACGCCTAGGGAGATTAGAGTATCGGTCGA” it was 1.89 log2 normalized intensity; in that of “AGAGGGGGTTTGTTTTTTGCCCTTTGTACCGCCTAGGGAGATTAGAGTATCGGTCGA”, 8.01 log2 normalized intensity; in that of “GACTCATCTCCAAACGAGACTTTGGACTTTGCCTAGGGAGATTAGAGTATCGGTCGA”, 8.97 log2 normalized intensity.

In the case of “TAAGAGCTATCAATGACCCATGTTTGCCCTGCCTAGGGAGATTAGAGTATCGGTCGA”, the binding signal worked out at 3 log2 normalized intensity.

For “GGTGTAAGCTCTGGAGTCCAAAGGTCAGCAGCCTAGGGAGATTAGAGTATCGGTCGA”, the binding signal is 8.34 log2 normalized intensity. For the sequence “ACAGGGCTTGGGGTGGGGTTGGAGTCCAGAGCCTAGGGAGATTAGAGTATCGGTCGA”, the binding signal came to 1.25 log2 normalized intensity. In the case of “AATGATTGCATAATCTGGCTCCAAAGTCTAGCCTAGGGAGATTAGAGTATCGGTCGA” it was 2.2 log2 normalized intensity; in that of “AGAGCAATCATGGGCCCACAGATGATCAAAGCCTAGGGAGATTAGAGTATCGGTCGA”, -0.805 log2 normalized intensity.

Turning to “TTTGAAGCAAAGCCTTTGAGCAGATGGAAGGCCTAGGGAGATTAGAGTATCGGTCGA”, the binding signal turned out to be 0.0298 log2 normalized intensity. For the sequence “CTGAGCCTCAGAACCATTTGTGAGGATGGGGCCTAGGGAGATTAGAGTATCGGTCGA”, the binding signal was -0.528 log2 normalized intensity.

For the sequence “ACATTTTTATCCTTTTTTGAAGGTTAAAGTGCCTAGGGAGATTAGAGTATCGGTCGA”, the binding signal was found to be 2.66 log2 normalized intensity.

With “CTGGACTTTGGCTGCAAAATTTGAACAAAAGCCTAGGGAGATTAGAGTATCGGTCGA”, the binding signal was 1.55 log2 normalized intensity. In the case of “TATCCCTGGAGCCTTAGAAGATGACCTTTTGCCTAGGGAGATTAGAGTATCGGTCGA” it was 5.59 log2 normalized intensity; in that of “CTATCTCAGATAGCTTTAGCCGGACTTTGTGCCTAGGGAGATTAGAGTATCGGTCGA”, 5.18 log2 normalized intensity.

Consider “ATTTGAGGGTGACACTGCTCTCTCCAGGGGGCCTAGGGAGATTAGAGTATCGGTCGA”, for which the binding signal was -0.738 log2 normalized intensity. The value for “AGTGGAATGTGCCCTTTGACCTCTCTCTCCGCCTAGGGAGATTAGAGTATCGGTCGA” was 7.71 log2 normalized intensity; that for “GATGTTGGGAGGAGTGGACTTTGATCTCAGGCCTAGGGAGATTAGAGTATCGGTCGA” was 8.9 log2 normalized intensity; that for “CTCCTGACCTTTGGACTTGATAGAGTTTAAGCCTAGGGAGATTAGAGTATCGGTCGA” was 7.57 log2 normalized intensity. The value for “TATCTTTGGAGAATGCCTTTTGTGTAGGAGGCCTAGGGAGATTAGAGTATCGGTCGA” was 1.64 log2 normalized intensity. In the case of “CCCGCCTTTGACACAGGCGACCTTCGCTCGGCCTAGGGAGATTAGAGTATCGGTCGA”, the binding signal was 5.17 log2 normalized intensity. The value for “TTCCTGGATTGTGAAACACAGGACTTGATCGCCTAGGGAGATTAGAGTATCGGTCGA” was 0.71 log2 normalized intensity; that for “TGACCTTTGCTCCAGTTCCCAATAATTTCCGCCTAGGGAGATTAGAGTATCGGTCGA” was 4.46 log2 normalized intensity; that for “ACCTTTGCCCTGGATCTTGAAGCAGAAAACGCCTAGGGAGATTAGAGTATCGGTCGA” was 1.58 log2 normalized intensity. In the case of “TGGTGCTATCTTTGCTCACTGTAACCTTTGGCCTAGGGAGATTAGAGTATCGGTCGA” it was 3.78 log2 normalized intensity; in that of “CTATCACTGTCTAGCTGTGTAACCCTGGACGCCTAGGGAGATTAGAGTATCGGTCGA”, 1.48 log2 normalized intensity.

Regarding “GTTGGACTTTGGACCTTTGTGTGTGTGTGTGCCTAGGGAGATTAGAGTATCGGTCGA”, the binding signal stood at 7.93 log2 normalized intensity. In the case of “CTTGGCTGTGTCCCTTGACCAAAGGTCACTGCCTAGGGAGATTAGAGTATCGGTCGA”, the binding signal amounted to 6.77 log2 normalized intensity.

In the case of “TCATCTTCAAAGCCAGCAATGGCAGGTCCAGCCTAGGGAGATTAGAGTATCGGTCGA”, the binding signal came out at 1.41 log2 normalized intensity. In the case of “AGAAAGACATGTTTCTAACTGCCCGCATTCGCCTAGGGAGATTAGAGTATCGGTCGA” it was 0.246 log2 normalized intensity; in that of “TGTGGGCCTCACACCCTCTAGGGTAGATAAGCCTAGGGAGATTAGAGTATCGGTCGA”, -0.451 log2 normalized intensity; in that of “GGACTTCGCTCCGCCGCTAGGTGGCGGGCTGCCTAGGGAGATTAGAGTATCGGTCGA”, 1.42 log2 normalized intensity. In the case of “CTATTGTCCTATGACCCTGCCAAATCCCCCGCCTAGGGAGATTAGAGTATCGGTCGA” it was 4.52 log2 normalized intensity; in that of “ATTTTCCCACTTGTATGTCCAAGGGTCACTGCCTAGGGAGATTAGAGTATCGGTCGA”, 4.44 log2 normalized intensity. “GATGACATCATCTGTTTGTACGCGTCGAACGCCTAGGGAGATTAGAGTATCGGTCGA”: the binding signal is -0.199 log2 normalized intensity.

On to “CAGGGTCAATGTCCCCTTAGGAATAGTATCGCCTAGGGAGATTAGAGTATCGGTCGA”, for which the binding signal turned out to be 2.14 log2 normalized intensity. With “TCATTCCCCTAGTATATTGGCTTGGCTGTGGCCTAGGGAGATTAGAGTATCGGTCGA”, the binding signal was 2.58 log2 normalized intensity.
